High-throughput results as filed in PubChem BioAssay.
This is a sample that favours compounds with a hit; in the whole collection about 3.5% have one here.
GPR151 activ: activators of human GPR151; Q8TDV0; PathHunter beta-arrestin GPR151 cells, luminescence; activation, % at 11.2 µM; hit rate 1% among 650,000; AID 1508602; in the data active = activation above about 4.9%;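 also: 0% = median of compound wells and 100% = cells with positive control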
Target sequence (Q8TDV0 whole entry, looked up): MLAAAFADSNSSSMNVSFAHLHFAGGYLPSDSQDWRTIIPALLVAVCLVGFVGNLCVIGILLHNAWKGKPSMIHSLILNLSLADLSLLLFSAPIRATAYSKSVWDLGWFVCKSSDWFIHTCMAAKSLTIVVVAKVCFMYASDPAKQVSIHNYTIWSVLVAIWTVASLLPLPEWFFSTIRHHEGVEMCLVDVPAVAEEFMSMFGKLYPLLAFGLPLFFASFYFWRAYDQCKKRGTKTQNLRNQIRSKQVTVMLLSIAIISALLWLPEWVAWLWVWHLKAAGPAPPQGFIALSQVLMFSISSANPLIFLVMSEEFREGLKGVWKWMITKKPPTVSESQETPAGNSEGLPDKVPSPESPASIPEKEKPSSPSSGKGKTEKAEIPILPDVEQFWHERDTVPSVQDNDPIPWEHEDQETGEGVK
FBW7 act: human FBW7 E3 ligase activation, primary screen; AlphaScreen FBW7–phospho-cyclin E peptide binding, activator screen; normalized activity (activation), % at 26.1 µM; hit rate 0.13% among 650,000; AID 1259310; in the data active = normalized activity above about 1.9%;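 also: purified mutant Fbw7 with reduced substrate affinity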
MITF primary: inhibitors of human MITF; O75030; AlphaScreen MITF homodimerization, bead proximity signal; inhibition, % at 2.6 µM; hit rate 0.91% among 650,000; AID 1259374; in the data active = inhibition above about 50%;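 also: 0% = vehicle wells with protein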
TEAD-YAP inh: TEAD-YAP interaction inhibition; HEK-TIYL cells, TEAD-Gal4/YAP UAS-luciferase luminescence; inhibition, % at 9.12 µM; hit rate 1.4% among 640,000; in the data active = inhibition above about 32%;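 also: 0% = median of test compound wells and 100% = reference inhibitor wells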
GPR151 conf act: human GPR151 activation, confirmation screen | shares compounds with GPR151 activ | GPR151 PathHunter beta-arrestin cells, luminescence, 90 min; % of EA-reagent control over plate median | activation, % at 11.2 µM | 6,700 tested, under 10 active | AID 1508609;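 active = mean percent activation across replicates above the confirmation screen cutoff of 4.91%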
GPR119 counter: counter-screen for GPR151 activators: effect on human GPR119; hit rate 0.3% among 6,700; GPR119 PathHunter beta-arrestin cells, luminescence, 90 min; 0 = compound-well median, 100 = enzyme-acceptor control; shares compounds with GPR151 activ; activation, % at 11.2 µM;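 active = mean percent activation in the counterscreen above 29.09%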;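 also: counterscreen on off-target GPR119 to flag nonselective hits from the GPR151 activator screen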
Numbers without * were called inactive; nt = no result shown; ! = a repeat was not active.

SMILES	GPR151 activ	FBW7 act	MITF primary	TEAD-YAP inh	GPR151 conf act	GPR119 counter
O=C(CCNS(=O)(=O)c1ccc2[nH]c(=O)ccc2c1)NCc1ccccc1	8.2*	0	4	-6	0	3
C[C@@H]1CC[C@H]2C(=O)O[C@@H](COc3ccc(C(C)(C)C)cc3)CN2[C@H]1c1ccc(Br)cc1	5.3*	0	12	nt	1	-11
CC(C)N1C(=O)CC(Nc2ccc(N3CCOCC3)cc2)C1=O (configuration not stated)	0	0	1	-27	nt	nt
O=C(/N=C1\NC(=O)C(F)(C(F)(F)F)S1)Nc1cccc(C(F)(F)F)c1 (configuration not stated)	0	0	-7	12	nt	nt
CCCn1cc(SCC(=O)Nc2ccc(OCC)cc2)c2ccccc21	0	0	-11	20	nt	nt
Cc1ccc(S(=O)(=O)NC(=O)N2c3ccccc3CCc3ccccc32)cc1	7.4*	0	-4	-1	-1	-13
CCOc1ccc2nc(NC(=O)CSc3nnnn3-c3ccccc3)sc2c1	-1	0	-3	-1	nt	nt
CCOC(=O)C1CCCCN1Cc1ccc(O)cc1 (configuration not stated)	0	1	32	13	nt	nt
CCCCC/C=C\C/C=C\C/C=C\C[C@H]1O[C@H]1CCCC(=O)O	5.8*	nt	-2	nt	0	8
O=C1OC(c2ccc(Cl)cc2)=N/C1=C\c1ccc(F)cc1	0	0	0	0	nt	nt
CCOC(=O)C(NC(=O)/C(=C\c1ccc(F)cc1)NC(=O)c1ccccc1)C(C)C (configuration not stated)	7.5*	0	17	13	0	-5
CC(=O)c1ccc(S(=O)(=O)NCCC(C)C)cc1	1	0	5	8	nt	nt
CCOC(=O)c1ccc(Nc2c(-c3ccc(Cl)cc3)c(=O)c2=O)cc1	0	0	2	-7	nt	nt
COc1ccc2c(c1)O[C@H](c1ccc3c(c1)OCO3)C(OC(=O)N[C@H]1CCCc3ccccc31)C2=O (some centres not stated)	5.3*	0	-21	nt	0	5
COc1ccccc1N1CCN(CCCNC(=O)c2ccc3c(=O)n(Cc4ccc(Cl)cc4)c(=S)[nH]c3c2)CC1	-2	0	6	0	nt	nt
CCOc1ccc(N=Cc2c(O)n(CC)c(=S)[nH]c2=O)cc1	6.0*	0	-4	0	0	-2
O=C(CCN1c2ccccc2Sc2ccccc21)N1CCOCC1	5.8*	0	9	4	-1	-1
COc1cc([N+](=O)[O-])cc2c1NC(c1cccnc1)C1CC=CC21 (configuration not stated)	5.2*	0	7	0	0	-7
O=C(NCCc1c[nH]c2ccccc12)c1ccc(CNc2nc(=S)[nH]c3ccccc23)cc1	5	0	6	16	nt	nt
CC(C)OC(=O)C1C2C=CC3(CN(Cc4ccccc4)C(=O)C13)O2 (configuration not stated)	5.5*	0	-1	-2	-2	-8
COc1ccc(C2CC(=O)C3=C(C2)NC(C)=C(C(=O)OC2CCCC2)C3c2ccccc2C)cc1OC (configuration not stated)	5.3*	0	10	17	-1	9
Cc1ccc(C(C)CCN2CCC3(CCC(CNC(=O)C(C)C)O3)CC2)o1 (configuration not stated)	7.8*	0	-4	-12	0	0
CC12CCC(C(=O)Nc3ccc(Cl)c(Cl)c3)(C(=O)C1=O)C2(C)C (configuration not stated)	0	0	7	13	nt	nt
Cc1cnc(NCc2ccc3c(c2)OCO3)nc1NCCCN1CCCC1=O	5.6*	1	6	-5	1	2
Cc1ccc(C)c(OCC(=O)O/N=C(\N)c2ccc(I)cc2)c1	5.5*	0	-14	3	0	-2
SMILES	GPR151 activ	FBW7 act	MITF primary	TEAD-YAP inh	GPR151 conf act	GPR119 counter
Cc1noc(C)c1COC(=O)Cc1coc2cc3c(cc12)CCC3	3	0	-9	2	nt	nt
COc1cccc(C2NC(=O)NC(C)=C2C(=O)OCCOC(C)C)c1 (configuration not stated)	-1	0	4	1	nt	nt
Cc1ccccc1-n1c(SCC(N)=O)nc2ccccc2c1=O	5.2*	0	-9	-3	-1	-3
CC(C)Nc1ncnc2c1c(-c1ccccc1)cn2-c1ccc(Br)cc1	5.4*	0	1	1	-1	0
Cc1ccc(-n2c3c(cc(C(=O)Nc4ccc5c(c4)OCCO5)c2=O)C(=O)CCC3)cc1	5.0*	0	10	16	0	1
Cc1ccccc1Cc1c(C)nc2nc(SCC(=O)N3CCC(C)CC3)nn2c1C	1	0	-1	7	nt	nt
Cn1c(=O)c([N+](=O)[O-])c(NCc2ccccc2)c2ccccc21	8.1*	0	11	-3	0	0
O=[N+]([O-])c1ccc(N2CCN(c3ncnc4c3c(-c3ccccc3)cn4-c3ccc(Br)cc3)CC2)cc1	5.0*	0	-2	-2	0	0
CC(C)(C)Cc1nnc(NC(=O)c2ccccc2[N+](=O)[O-])s1	13*	0	-4	0	0	-5
COCCNC(=O)c1nn(C)c2c1CSc1ccccc1-2	6.7*	0	2	-31	-1	-9
O=C(NC1CC1)[C@H]1C=CCN1S(=O)(=O)c1ccccc1Cl	1	0	5	2	nt	nt
O=C(c1ccc(F)cc1)N(Cc1cccnc1)Cc1cc2ccccc2[nH]c1=O	7.0*	0	1	-3	1	12
CN(C)CC(C)(O)c1ccc2c(c1)CN(Cc1ccc3c(c1)OCCO3)CCO2 (configuration not stated)	4.9*	0	-3	-1	1	18
Cc1cc(C)cc(C(=O)Nc2ccc([N+](=O)[O-])cc2C)c1	8.9*	0	-6	2	0	-3
CC1=C(C(=O)OCc2ccc3c(c2)OCO3)C(c2ccccc2OC(C)C)NC(=O)N1 (configuration not stated)	0	1	12	-9	nt	nt
O=C(c1ccco1)N1CCN(C(=O)C(c2ccccc2)N2Cc3ccccc3C2=O)CC1 (configuration not stated)	0	0	1	3	nt	nt
CCCOC(=O)c1ccc(OCC(O)CN(CCO)CCO)cc1 (configuration not stated)	5.1*	0	-1	-7	-1	1
CC(C)CC(NC(=O)c1ccc(Cl)cc1Cl)C(=O)O (configuration not stated)	-1	0	6	-1	nt	nt
CC(NCc1c(C(=O)N2CCCC2)nc2sccn12)c1cnn(-c2ccccc2)c1 (configuration not stated)	-1	0	2	-11	nt	nt
COc1ccccc1CNC(=O)c1nn(C)c2c1COc1ccccc1-2	0	0	8	-15	nt	nt
COc1ccc(OCc2ccccc2C)c(C=O)c1	-1	0	-4	-2	nt	nt
O=C(NC(=S)Nc1ccc(Cl)cc1F)c1ccco1	-1	0	-14	-27	nt	nt
